Values joined by “and” are separate entries in the source; they are usually repeats but may differ in a detail not shown here. Identical values can stand only once. Screen size: about 5,500 compounds; about 2,000 (36%) were called active. Inconclusive results (about 18%) are left out. No stated cut-off is given here; in the data, active means normalized growth mostly below about 0.91 (no sharp cut-off); inconclusive means no clear call, values can overlap the other calls; inactive means mostly above about 0.92. The list shows a part of the results.
Test: chemical genetic growth profiling, strain panel (AID 1159580);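 further: tested at 20 µM; growth read once vehicle control cultures reached saturation at 30 °C; 1 = growth at the plate median or of vehicle wells; lower values mean less growth of the strain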
Settings: S. cerevisiae deletion strains, growth OD

Measured: normalized growth

O=C(O)CNCP(=O)(O)O
inactive: locus YAL013W, strain DEP1, active compounds read low 0.998 | locus YAL021C, strain ccr4, active compounds read low 1.04 | locus YAL026C, strain drs2, active compounds read low 1.02 | locus YAL030W, strain snc1, active compounds read low 1.02 | locus YBL061C, strain skt5, active compounds read low 1.01 | locus YBR009C, strain hhf1, active compounds read low 1.01 | locus YBR021W, strain FUR4, active compounds read low 0.992 | locus YBR023C, strain chs3, active compounds read low 1.02 | locus YBR171W, strain sec66, active compounds read low 1.04 | locus YBR229C, strain ROT2, active compounds read low 1 | locus YBR231C, strain swc5, active compounds read low 1.02 | locus YBR279W, strain paf1, active compounds read low 1.02 | locus YCL011C, strain gbp2, active compounds read low 1.02 | locus YCL016C, strain dcc1, active compounds read low 1.02 | locus YCL029C, strain bik1, active compounds read low 1.01 | locus YCL061C, strain MRC1, active compounds read low 1.01 | locus YCL069W, strain vba3, active compounds read low 1.02 | locus YCR088W, strain abp1, active compounds read low 1.01 | locus YDL005C, strain med2, active compounds read low 1.03 | locus YDL035C, strain GPR1, active compounds read low 1.02 | locus YDL040C, strain nat1, active compounds read low 1.02 | locus YDL074C, strain BRE1, active compounds read low 1.04 | locus YDL101C, strain DUN1, active compounds read low 1.02 | locus YDL134C, strain PPH21, active compounds read low 1.01 | locus YDL185W, strain tfp1, active compounds read low 1.01 | locus YDL192W, strain arf1, active compounds read low 1.01 | locus YDR001C, strain nth1, active compounds read low 1.01 | locus YDR069C, strain doa4, active compounds read low 1.02 | locus YDR101C, strain arx1, active compounds read low 1 | locus YDR137W, strain rgp1, active compounds read low 1.02 | locus YDR150W, strain NUM1, active compounds read low 0.997 | locus YDR159W, strain sac3, active compounds read low 1.02 | locus YDR162C, strain NBP2, active compounds read low 1 | locus YDR195W, strain ref2 1.01 | locus YDR297W, strain sur2, active compounds read low 1.01 | locus YDR318W, strain mcm21, active compounds read low 1.02 | locus YDR334W, strain swr1, active compounds read low 1.03 | locus YDR335W, strain msn5, active compounds read low 1.02 | locus YDR388W, active compounds read low 1.01 | locus YDR392W, strain spt3, active compounds read low 1.03 | locus YDR502C, strain sam2, active compounds read low 1.01 | locus YEL003W, strain gim4, active compounds read low 1.01 | locus YEL037C, strain rad23, active compounds read low 1.01 | locus YEL061C, strain CIN8 (second series), active compounds read low 1.02 | locus YEL061C, strain CIN8, active compounds read low 0.998 | locus YER015W, strain faa2, active compounds read low 1.02 | locus YER016W, strain bim1, active compounds read low 1.01 | locus YER110C, active compounds read low 1.02 | locus YER111C, strain swi4, active compounds read low 1.01 | locus YER155C, strain BEM2 (second series), active compounds read low 1.02 | locus YER155C, strain BEM2, active compounds read low 1.01 | locus YER167W, strain BCK2, active compounds read low 0.999 | locus YFR010W, strain ubp6, active compounds read low 1.02 | locus YGL078C, strain dbp3, active compounds read low 1.01 | locus YGL086W, strain mad1, active compounds read low 1 | locus YGL167C, strain pmr1, active compounds read low 1.02 | locus YGL173C, strain kem1, active compounds read low 1.01 | locus YGL227W, strain vid30, active compounds read low 1.02 | locus YGL240W, strain doc1, active compounds read low 1.02 | locus YGL248W, strain PDE1, active compounds read low 1.02 | locus YGL253W, strain hxk2, active compounds read low 1.01 | locus YGR078C, strain PAC10, active compounds read low 1.01 | locus YGR135W, strain pre9, active compounds read low 1.02 | locus YGR229C, strain SMI1, active compounds read low 1.02 | locus YGR252W, strain gcn5, active compounds read low 1.01 | locus YHR013C, strain ard1, active compounds read low 1.06 | locus YHR027C, strain rpn1, active compounds read low 1 | locus YHR030C, strain SLT2, active compounds read low 1.01 and 0.97 | locus YHR079C, strain IRE1 (second series), active compounds read low 1.01 | locus YHR079C, strain IRE1, active compounds read low 0.992 | locus YHR094C, strain hxt1, active compounds read low 1 | locus YHR129C, strain ARP1, active compounds read low 1.01 | locus YHR142W, strain chs7, active compounds read low 1.02 | locus YHR200W, strain rpn10, active compounds read low 1.01 | locus YIL066C, strain RNR3, active compounds read low 1.02 | locus YIL073C, strain SPO22, active compounds read low 1.08 | locus YIL125W, strain kgd1, active compounds read low 1.01 | locus YIR030C, strain dcg1, active compounds read low 1.01 | locus YJL092W, strain hpr5, active compounds read low 1.02 | locus YJL095W, strain BCK1 (second series), active compounds read low 1.01 | locus YJL095W, strain BCK1, active compounds read low 1.01 and 0.975 | locus YJL115W, strain asf1, active compounds read low 1.02 | locus YJL129C, strain trk1, active compounds read low 1.03 | locus YJL134W, strain LCB3, active compounds read low 1.01 | locus YJL154C, strain vps35, active compounds read low 1.02 | locus YJL164C, strain tpk1, active compounds read low 1.02 | locus YJL166W, strain qcr8, active compounds read low 1.02 | locus YJL168C, strain set2, active compounds read low 1.01 | locus YJL187C, strain SWE1 (second series), active compounds read low 1.01 | locus YJL187C, strain SWE1, active compounds read low 1.01 | locus YJR043C, strain POL32, active compounds read low 1.01 | locus YJR066W, strain TOR1, active compounds read low 0.926
